Measurements: the supplement of paper PMC10849652
About 8,800 targets were measured; listed, in parts, are those with a hit and a random draw of the rest. About 0.5% of all pairs of compound and target were hits. Values without a mark were called inactive.

Tests used:
Assay in all cases: log2 fold change, soluble protein after heating vs DMSO (PISA); higher = thermal stabilisation; K562 lysate, 10 uM; active = over 0.2 and 3.5 SD of the protein, either way, in both replicates (recomputed)
alvocidib = compound: CN1CC[C@H](c2c(O)cc(O)c3c(=O)cc(-c4ccccc4Cl)oc23)[C@H](O)C1 [alvocidib]
In short: (§1)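 Soluble protein was defined as the supernatant remaining after 21,000xg for 90 min, following pooling of heated aliquots and adjustment to 0.5% NP-40 at 4°C. Before that, crude K562 extract at 1 mg/mL protein in PBS pH 7.4 with 1 mM MgCl2 was treated with 10 μM compound for 30 min and heated for 3 min across 48°C-58°C. Quantification used TMTpro 16plex LC-MS/MS with channel sums equalised, and values are log-two fold changes in thermal stability relative to solvent controls from duplicates.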

Tubastatin A = compound: CN1CCc2c(c3ccccc3n2Cc2ccc(C(=O)NO)cc2)C1 [Tubastatin A]
In short: as §1

[1] = compound: CNC(=O)C1=CC=CC=C1NC2=NC(=NC=C2Cl)NC3=C(C=C(C=C3)N4CCOCC4)OC
In short: as §1

defactinib = compound: CNC(=O)c1ccc(Nc2ncc(C(F)(F)F)c(NCc3nccnc3N(C)S(C)(=O)=O)n2)cc1 [defactinib]
In short: as §1

[2] = compound: CNc1nc(-c2ccc3c(N)n[nH]c3c2)cc(N2C[C@@H](C(=O)NC3CCCCC3)CC[C@H]2C)n1
In short: as §1

encorafenib = compound: COC(=O)N[C@@H](C)CNc1nccc(-c2cn(C(C)C)nc2-c2cc(Cl)cc(NS(C)(=O)=O)c2F)n1 [encorafenib]
In short: as §1

[3] = compound: COC(=O)[C@H](CCSC)NC(=O)C1=C(C=C(C=C1)NC[C@H](CS)N)C2=CC=CC=C2
In short: as §1

alisertib = compound: COc1cc(Nc2ncc3c(n2)-c2ccc(Cl)cc2C(c2c(F)cccc2OC)=NC3)ccc1C(=O)O [alisertib]
In short: as §1

[4] = compound: COc1cc2nc(-c3cc(F)ccc3O)nc(N[C@@H]3CNC[C@H]3C(C)(C)O)c2cc1OC
In short: as §1

gefitinib = compound: COc1cc2ncnc(Nc3ccc(F)c(Cl)c3)c2cc1OCCCN1CCOCC1 [gefitinib]
In short: as §1

lapatinib = compound: CS(=O)(=O)CCNCc1ccc(-c2ccc3ncnc(Nc4ccc(OCc5cccc(F)c5)c(Cl)c4)c3c2)o1 [lapatinib]
In short: as §1

pictilisib = compound: CS(=O)(=O)N1CCN(Cc2cc3nc(-c4cccc5[nH]ncc45)nc(N4CCOCC4)c3s2)CC1 [pictilisib]
In short: as §1

crizotinib = compound: C[C@@H](Oc1cc(-c2cnn(C3CCNCC3)c2)cnc1N)c1c(Cl)ccc(F)c1Cl [crizotinib]
In short: as §1

[5] = compound: C[C@H](C1=CC=C(C=C1)C(=O)NC2=C3C=CNC3=NC=C2)N
In short: as §1

duvelisib = compound: C[C@H](Nc1ncnc2nc[nH]c12)c1cc2cccc(Cl)c2c(=O)n1-c1ccccc1 [duvelisib]
In short: as §1

gandotinib = compound: Cc1cc(Nc2cc(CN3CCOCC3)c3nc(C)c(Cc4ccc(Cl)cc4F)n3n2)n[nH]1 [gandotinib]
In short: as §1

tozasertib = compound: Cc1cc(Nc2cc(N3CCN(C)CC3)nc(Sc3ccc(NC(=O)C4CC4)cc3)n2)n[nH]1 [tozasertib]
In short: as §1

doramapimod = compound: Cc1ccc(-n2nc(C(C)(C)C)cc2NC(=O)Nc2ccc(OCCN3CCOCC3)c3ccccc23)cc1 [doramapimod]
In short: as §1

bafetinib = compound: Cc1ccc(NC(=O)c2ccc(CN3CC[C@H](N(C)C)C3)c(C(F)(F)F)c2)cc1Nc1nccc(-c2cncnc2)n1 [bafetinib]
In short: as §1

[6] = compound: Cc1cccc(CC(=O)N2CCc3c2ccc(-c2cn(C)c4ncnc(N)c24)c3F)n1
In short: as §1

Sequence of UniProt Q8NI60 (Q8NI60 whole entry, looked up): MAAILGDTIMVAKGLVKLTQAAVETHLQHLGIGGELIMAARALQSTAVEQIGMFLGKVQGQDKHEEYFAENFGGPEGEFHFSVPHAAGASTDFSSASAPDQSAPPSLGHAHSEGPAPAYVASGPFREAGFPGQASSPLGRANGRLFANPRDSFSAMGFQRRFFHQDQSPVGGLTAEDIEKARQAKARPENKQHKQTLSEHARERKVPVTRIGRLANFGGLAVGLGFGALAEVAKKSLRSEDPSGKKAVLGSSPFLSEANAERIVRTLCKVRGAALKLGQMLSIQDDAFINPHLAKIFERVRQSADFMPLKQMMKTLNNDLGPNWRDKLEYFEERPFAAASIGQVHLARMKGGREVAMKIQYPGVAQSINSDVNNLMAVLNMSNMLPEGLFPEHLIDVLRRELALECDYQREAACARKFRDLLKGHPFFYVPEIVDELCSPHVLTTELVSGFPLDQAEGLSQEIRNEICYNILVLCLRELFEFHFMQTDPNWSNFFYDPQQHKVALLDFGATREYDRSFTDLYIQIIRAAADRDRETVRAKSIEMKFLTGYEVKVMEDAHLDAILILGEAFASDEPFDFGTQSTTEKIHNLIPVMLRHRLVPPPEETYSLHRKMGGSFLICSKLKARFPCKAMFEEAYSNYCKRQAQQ
Sequence of UniProt P17661 (P17661 whole entry, looked up): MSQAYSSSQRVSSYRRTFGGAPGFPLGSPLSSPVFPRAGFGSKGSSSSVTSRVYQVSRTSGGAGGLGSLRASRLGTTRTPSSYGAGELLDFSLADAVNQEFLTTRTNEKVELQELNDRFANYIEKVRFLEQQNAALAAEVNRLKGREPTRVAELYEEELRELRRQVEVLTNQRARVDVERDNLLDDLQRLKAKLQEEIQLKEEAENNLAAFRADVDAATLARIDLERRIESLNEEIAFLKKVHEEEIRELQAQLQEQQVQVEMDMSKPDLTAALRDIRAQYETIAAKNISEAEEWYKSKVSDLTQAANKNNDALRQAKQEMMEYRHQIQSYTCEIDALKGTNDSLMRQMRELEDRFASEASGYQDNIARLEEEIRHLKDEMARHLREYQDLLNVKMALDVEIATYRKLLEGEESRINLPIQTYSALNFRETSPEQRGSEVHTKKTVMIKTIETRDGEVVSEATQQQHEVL
Sequence of UniProt Q9NPI6 (Q9NPI6 whole entry, looked up): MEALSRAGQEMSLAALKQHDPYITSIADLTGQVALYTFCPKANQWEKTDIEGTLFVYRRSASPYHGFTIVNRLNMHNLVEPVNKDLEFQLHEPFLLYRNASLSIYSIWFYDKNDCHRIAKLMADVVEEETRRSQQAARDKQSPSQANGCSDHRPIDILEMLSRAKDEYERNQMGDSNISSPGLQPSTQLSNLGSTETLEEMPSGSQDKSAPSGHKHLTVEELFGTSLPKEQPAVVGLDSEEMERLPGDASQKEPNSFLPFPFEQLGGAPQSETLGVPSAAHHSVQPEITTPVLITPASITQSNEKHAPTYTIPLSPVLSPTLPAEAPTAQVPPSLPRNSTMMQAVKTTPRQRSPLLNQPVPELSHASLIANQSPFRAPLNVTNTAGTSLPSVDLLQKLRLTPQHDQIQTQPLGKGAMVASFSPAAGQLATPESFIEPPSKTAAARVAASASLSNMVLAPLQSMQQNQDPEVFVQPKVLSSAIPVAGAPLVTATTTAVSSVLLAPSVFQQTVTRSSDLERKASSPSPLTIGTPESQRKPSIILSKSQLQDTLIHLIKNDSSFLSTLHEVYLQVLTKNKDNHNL
Sequence of UniProt O00148 (O00148 whole entry, looked up): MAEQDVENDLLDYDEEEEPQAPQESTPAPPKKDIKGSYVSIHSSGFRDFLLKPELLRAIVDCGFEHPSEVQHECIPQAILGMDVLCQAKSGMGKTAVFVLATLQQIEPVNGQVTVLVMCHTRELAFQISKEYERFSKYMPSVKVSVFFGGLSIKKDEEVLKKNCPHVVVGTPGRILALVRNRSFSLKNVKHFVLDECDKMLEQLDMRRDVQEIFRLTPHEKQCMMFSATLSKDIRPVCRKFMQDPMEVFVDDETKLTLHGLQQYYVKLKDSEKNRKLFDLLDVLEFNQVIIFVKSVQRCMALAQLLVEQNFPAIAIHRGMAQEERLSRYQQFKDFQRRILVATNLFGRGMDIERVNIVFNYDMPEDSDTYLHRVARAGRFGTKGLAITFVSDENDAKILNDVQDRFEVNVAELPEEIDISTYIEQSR
Sequence of UniProt Q16850 (Q16850 whole entry, looked up): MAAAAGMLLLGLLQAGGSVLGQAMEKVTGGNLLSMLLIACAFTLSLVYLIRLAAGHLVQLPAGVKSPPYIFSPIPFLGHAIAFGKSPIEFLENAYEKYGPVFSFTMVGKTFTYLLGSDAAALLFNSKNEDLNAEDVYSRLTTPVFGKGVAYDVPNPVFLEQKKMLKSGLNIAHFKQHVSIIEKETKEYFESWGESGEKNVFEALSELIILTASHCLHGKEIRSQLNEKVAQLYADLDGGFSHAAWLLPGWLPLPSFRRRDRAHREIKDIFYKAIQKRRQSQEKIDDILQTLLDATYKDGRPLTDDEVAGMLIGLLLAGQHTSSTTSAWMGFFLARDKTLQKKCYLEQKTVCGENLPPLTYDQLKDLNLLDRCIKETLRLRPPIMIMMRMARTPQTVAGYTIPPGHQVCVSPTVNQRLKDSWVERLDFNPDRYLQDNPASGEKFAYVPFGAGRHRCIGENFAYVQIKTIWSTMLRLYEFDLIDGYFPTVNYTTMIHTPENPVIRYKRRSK
Sequence of UniProt Q9UBM7 (Q9UBM7 whole entry, looked up): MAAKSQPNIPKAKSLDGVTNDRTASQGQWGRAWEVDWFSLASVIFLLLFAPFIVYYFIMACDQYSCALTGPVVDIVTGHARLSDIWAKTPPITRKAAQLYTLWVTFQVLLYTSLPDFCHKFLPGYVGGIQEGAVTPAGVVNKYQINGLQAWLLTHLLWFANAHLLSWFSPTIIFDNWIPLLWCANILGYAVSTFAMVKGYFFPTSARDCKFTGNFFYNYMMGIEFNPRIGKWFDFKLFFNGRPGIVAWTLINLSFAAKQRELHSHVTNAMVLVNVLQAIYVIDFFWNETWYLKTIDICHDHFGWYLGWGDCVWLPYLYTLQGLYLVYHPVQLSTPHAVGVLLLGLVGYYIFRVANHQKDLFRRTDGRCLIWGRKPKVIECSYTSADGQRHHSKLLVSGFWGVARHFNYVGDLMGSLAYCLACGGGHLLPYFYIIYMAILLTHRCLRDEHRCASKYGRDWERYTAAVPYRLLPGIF
Sequence of UniProt Q96EP5 (Q96EP5 whole entry, looked up): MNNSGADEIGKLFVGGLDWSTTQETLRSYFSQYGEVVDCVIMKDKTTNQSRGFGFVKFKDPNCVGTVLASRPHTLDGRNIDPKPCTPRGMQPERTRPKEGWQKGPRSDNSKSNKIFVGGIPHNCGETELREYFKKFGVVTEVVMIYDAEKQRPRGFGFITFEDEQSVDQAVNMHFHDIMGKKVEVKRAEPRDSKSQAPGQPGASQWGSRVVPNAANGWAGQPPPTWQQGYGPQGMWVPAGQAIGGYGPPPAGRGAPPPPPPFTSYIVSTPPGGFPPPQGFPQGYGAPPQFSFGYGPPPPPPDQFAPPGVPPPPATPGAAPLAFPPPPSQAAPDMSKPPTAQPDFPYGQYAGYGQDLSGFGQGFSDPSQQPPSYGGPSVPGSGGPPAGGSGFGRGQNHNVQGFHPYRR
Sequence of UniProt P09622 (P09622 whole entry, looked up): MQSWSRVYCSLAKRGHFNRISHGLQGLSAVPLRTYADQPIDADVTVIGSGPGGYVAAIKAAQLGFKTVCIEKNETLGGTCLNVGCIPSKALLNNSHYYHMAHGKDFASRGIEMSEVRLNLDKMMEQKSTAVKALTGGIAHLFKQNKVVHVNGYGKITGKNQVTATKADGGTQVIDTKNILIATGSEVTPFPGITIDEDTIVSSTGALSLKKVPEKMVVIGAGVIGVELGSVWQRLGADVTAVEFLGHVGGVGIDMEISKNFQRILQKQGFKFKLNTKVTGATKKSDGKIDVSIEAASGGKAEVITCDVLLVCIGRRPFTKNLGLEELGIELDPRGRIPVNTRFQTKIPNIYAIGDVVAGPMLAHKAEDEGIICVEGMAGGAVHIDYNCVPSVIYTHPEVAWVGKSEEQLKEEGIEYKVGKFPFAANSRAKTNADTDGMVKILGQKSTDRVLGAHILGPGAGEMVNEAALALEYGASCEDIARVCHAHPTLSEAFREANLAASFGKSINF
Sequence of UniProt Q92796 (Q92796 whole entry, looked up): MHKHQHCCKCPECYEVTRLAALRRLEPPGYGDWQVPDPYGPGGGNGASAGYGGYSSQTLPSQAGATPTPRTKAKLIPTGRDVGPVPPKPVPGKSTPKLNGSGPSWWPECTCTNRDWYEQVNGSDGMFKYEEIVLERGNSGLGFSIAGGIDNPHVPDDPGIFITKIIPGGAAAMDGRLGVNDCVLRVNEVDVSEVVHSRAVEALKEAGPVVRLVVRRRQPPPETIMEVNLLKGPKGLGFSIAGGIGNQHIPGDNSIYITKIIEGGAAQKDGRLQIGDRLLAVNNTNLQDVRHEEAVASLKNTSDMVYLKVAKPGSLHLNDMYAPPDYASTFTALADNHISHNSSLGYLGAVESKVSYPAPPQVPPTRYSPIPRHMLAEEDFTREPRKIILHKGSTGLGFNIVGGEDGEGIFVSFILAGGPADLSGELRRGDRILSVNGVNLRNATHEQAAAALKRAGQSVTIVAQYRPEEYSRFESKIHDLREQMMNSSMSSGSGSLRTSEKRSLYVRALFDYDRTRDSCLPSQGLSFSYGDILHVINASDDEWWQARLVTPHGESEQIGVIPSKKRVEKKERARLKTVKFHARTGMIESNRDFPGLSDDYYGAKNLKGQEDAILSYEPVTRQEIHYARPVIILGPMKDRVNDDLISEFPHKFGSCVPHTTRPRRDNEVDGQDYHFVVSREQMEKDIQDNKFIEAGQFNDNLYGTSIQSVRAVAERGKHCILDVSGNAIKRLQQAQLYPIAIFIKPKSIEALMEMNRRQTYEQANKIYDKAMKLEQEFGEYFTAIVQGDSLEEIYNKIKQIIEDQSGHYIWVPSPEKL

Row | Target | log2 fold change (alvocidib) | log2 fold change (Tubastatin A) | log2 fold change [1] | log2 fold change (defactinib) | log2 fold change [2] | log2 fold change (encorafenib) | log2 fold change [3] | log2 fold change (alisertib) | log2 fold change [4] | log2 fold change (gefitinib) | log2 fold change (lapatinib) | log2 fold change (pictilisib) | log2 fold change (crizotinib) | log2 fold change [5] | log2 fold change (duvelisib) | log2 fold change (gandotinib) | log2 fold change (tozasertib) | log2 fold change (doramapimod) | log2 fold change (bafetinib) | log2 fold change [6]
1 | DLG3 isoform 2 (UniProt Q92796) | -0.136 | 0 | -0.026 | 0.053 | -0.01 | -0.089 | -0.082 | 0.069 | -0.055 | -0.131 | 0.008 | 0.073 | -0.01 | -0.047 | 0.125 | 0 | 0.097 | 0.043 | 0.055 | 0.065
2 | CHORDC1 (UniProt Q9UHD1) | 0.033 | 0.004 | 0.007 | 0 | -0.002 | -0.029 | -0.018 | -0.012 | -0.008 | -0.026 | -0.001 | 0.009 | 0.022 | 0.18 | 0.006 | -0.011 | 0.022 | -0.028 | 0.022 | -0.031
3 | COQ8A (UniProt Q8NI60) | 0.051 | -0.06 | 0.384 | 0 | 0.079 | 0.145 | -0.009 | -0.023 | 0.009 | 0.447 | 0.004 | 0.025 | 0.106 | -0.078 | -0.095 | 0.126 | 0.023 | -0.059 | 0.041 | -0.042
4 | DAZAP1 (UniProt Q96EP5) | -0.027 | 0.042 | -0.026 | -0.039 | 0.058 | -0.018 | -0.045 | 0.009 | -0.004 | 0.034 | 0.017 | -0.043 | 0.073 | 0.035 | 0.015 | 0 | 0.064 | 0.003 | 0.243 | -0.04
5 | DDX39A (UniProt O00148) | -0.017 | -0.171 | -0.006 | 0.003 | -0.025 | 0.001 | 0.163 | -0.026 | 0.004 | 0.009 | -0.004 | 0.021 | 0.006 | -0.022 | 0.004 | -0.104 | -0.008 | -0.046 | -0.004 | 0.093
6 | DES (UniProt P17661) | -0.144 | 0.091 | -0.023 | -0.056 | 0.26 | 0 | -0.029 | -0.017 | 0.117 | 0.04 | -0.079 | -0.03 | -0.082 | -0.301 | 0.098 | 0.13 | -0.014 | 0.047 | -0.051 | 0.121
7 | COG7 (UniProt P83436) | 0.019 | -0.114 | -0.02 | 0.056 | -0.047 | 0.028 | 0.035 | 0.014 | 0.012 | 0.004 | -0.014 | -0.008 | -0.025 | -0.068 | -0.01 | -0.059 | -0.028 | 0.028 | -0.044 | 0.058
8 | DIAPH3 (UniProt Q9NSV4) | 0.041 | -0.195 | 0.004 | -0.024 | -0.027 | 0.118 | 0.085 | 0.056 | -0.015 | 0.06 | 0.068 | 0.005 | 0.003 | 0.039 | -0.043 | -0.102 | -0.017 | 0.036 | -0.075 | 0.135
9 | DLD (UniProt P09622) | -0.024 | 0.041 | 0.03 | -0.02 | 0.046 | -0.014 | -0.13 | 0 | 0.008 | -0.055 | -0.003 | 0.009 | -0.001 | -0.067 | -0.012 | 0.047 | -0.016 | -0.001 | 0.005 | 0.012
10 | DHCR7 (UniProt Q9UBM7) | -0.008 | -0.038 | -0.008 | 0.016 | -0.031 | 0.019 | 0.037 | 0.029 | -0.008 | -0.035 | -0.092 | -0.039 | -0.103 | -0.024 | 0.067 | -0.215 (active) | -0.01 | 0.002 | 0.024 | 0.013
11 | COG4 (UniProt Q9H9E3) | 0.028 | -0.131 | 0.025 | 0.029 | -0.003 | 0.079 | 0.011 | 0.016 | 0.022 | 0.009 | -0.02 | -0.164 | -0.088 | -0.014 | 0.022 | -0.207 | 0.018 | 0.026 | 0.025 | 0.036
12 | CSDE1 isoform 4 (UniProt O75534) | 0 | -0.104 | 0.01 | 0 | -0.014 | -0.008 | 0.209 (active) | 0.004 | -0.021 | -0.014 | 0.001 | -0.004 | -0.006 | 0.041 | -0.015 | -0.095 | 0.003 | 0.005 | -0.021 | -0.017
13 | DNAJC1 (UniProt Q96KC8) | 0.016 | -0.053 | 0.013 | 0.06 | -0.059 | 0.056 | -0.257 | 0.038 | -0.104 | 0.041 | -0.057 | 0.013 | -0.086 | 0.033 | -0.046 | -0.262 (active) | 0.019 | -0.117 | 0.001 | -0.064
14 | DOCK10 (UniProt Q96BY6) | -0.354 | -0.028 | 0.208 | 0.133 | 0.046 | 0.067 | -0.002 | 0.05 | -0.042 | 0.084 | -0.025 | -0.024 | -0.461 | -0.641 (active) | 0.003 | 0.231 | 0 | 0.137 | -0.226 | 0.379
15 | DCP1A (UniProt Q9NPI6) | -0.002 | 0 | 0.003 | 0.033 | 0 | 0.006 | -0.046 | -0.074 | 0.026 | 0.022 | -0.015 | -0.015 | -0.042 | -0.008 | 0.023 | 0.003 | -0.03 | -0.031 | 0.043 | 0.089
16 | CYP51A1 (UniProt Q16850) | -0.017 | 0.007 | 0.005 | -0.001 | 0.023 | -0.019 | 0.09 | 0.019 | 0.053 | 0 | 0.105 | 0.024 | 0.023 | -0.036 | -0.065 | 0.447 (active) | 0 | 0.089 | 0.385 (active) | 0.045
